Reference: PubChem BioAssay AID488784 (Sanford-Burnham Center for Chemical Genomics, 2010)
About 700 (70%) of roughly 1,000 compounds were called active. So high a share suggests a set chosen from earlier hits. The list is a sample of the results. A number with no mark means an inactive call. Cut-off read from the data, not from the text of the source: active = inhibition above about 50%; inactive = the rest.

Experiment: CASP1-PYCARD signaling inhibition in yeast, confirmatory test, counterassay for NLRP3 inhibitor program, one-dose (AID 488784)
Details: yeast expressing Caspase-1-ASC, luminescence counter screen; at 10 µM; active compounds read high

| Structure (SMILES) | inhibition |
| --- | --- |
| Cc1cc2ccccn2c1C(C[N+](=O)[O-])c1c(F)cccc1Cl (centres undefined) | 12.2% |
| O=C1/C(=C\c2ccc3c(c2)OCO3)N2CCC1CC2 | 60.4% (active) |
| CCCCCCCCCCCCn1ccc(=N)cc1 | 59% (active) |
| Cc1ccc(-c2nc3ccccc3c(=O)n2-c2ccc(Br)cn2)cc1 | 44% |
